# Activity calls are given as the source filed them. No rule for the calls is given here.
# Conditions: Ebola virus entry assay, ratio channel
Compound,AC50,outcome
CC(NCCC(c1ccccc1)c1ccccc1)c1ccccc1 (configuration not stated),2.51 µM (active),
Oc1ccc(CCNCCCCCCNCCc2ccccc2)cc1O,1 µM (active),
CN(C)CCCN1c2ccccc2Sc2ccccc21,5.01 µM (active),
O=C(N[C@H]1N=C(c2ccccc2F)c2cccc3c2N(CC3)C1=O)c1cc2ccccc2[nH]1,20 µM (active),
CCNC(=O)N1CCN(CCCC(c2ccc(F)cc2)c2ccc(F)cc2)CC1,11.2 µM (active),
CN1CCCC(CC2c3ccccc3Sc3ccccc32)C1 (configuration not stated),3.16 µM (active),
O=C1OC2(c3ccccc31)c1cc(I)c(O)c(I)c1Oc1c2cc(I)c(O)c1I,,inactive
CN1CCC(=C2c3ccccc3CCc3cccnc32)CC1,31.6 µM (active),
O=C(c1ccc(F)cc1)C1CCN(CCn2c(=O)[nH]c3ccccc3c2=O)CC1,17.8 µM (active),
CCN(CC)CCOc1ccc(Cc2ccccc2)cc1,3.55 µM (active),
CSc1ccc(/C=C2/C(C)=C(CC(=O)O)c3cc(F)ccc32)cc1,,inactive
CCCCCCCCCCOCC(O)CN (configuration not stated),1.78 µM (active),
CCCCOc1ccc(C(=O)CCN2CCCCC2)cc1,31.6 µM (active),
O[C@@H](COc1cccc2ncccc12)CN1CCN(C2c3ccccc3[C@@H]3[C@H](c4ccccc42)C3(F)F)CC1 (some centres not stated),10 µM (active),
O=C1[C@H]2CCCC[C@H]2C(=O)N1CCCCN1CCN(c2nsc3ccccc23)CC1,17.8 µM (active),
O=C(CCCN1CCC(O)(c2ccc(Br)cc2)CC1)c1ccc(F)cc1,5.62 µM (active),
COc1ccc(CCN2CCC(Nc3nc4ccccc4n3Cc3ccc(F)cc3)CC2)cc1,2.82 µM (active),

# — PubChem BioAssay (NCATS)
